From PubChem BioAssay (NCI) come the findings set out here.

Holding throughout (assay): NCI-60 one-dose screen, 48 h (100 = growth as untreated, 0 = no growth, -100 = all killed)
Common to all, as to conditions: 10 µM unless noted

Test [1] deals with DU-145 prostate.
For test [2], the system named is K-562 leukemia.
Test [3] deals with MDA-MB-231 breast.
Test [4] deals with RXF 393 renal.
Test [5] has as its system SF-268 CNS.
The subject of test [6] is SF-295 CNS.
Test [7] has as its system SF-539 CNS.
Test [8] has as its system UACC-257 melanoma.
Test [9] has as its system M14 melanoma.
The subject of test [10] is MALME-3M melanoma.

Compounds without any hit were thinned out: in the full panel of roughly 83,000, 20% have a hit.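 In brief: 96-well plates, 48 h treatment, single concentration, percent growth endpoint.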 Unmarked numbers belong to inactive results. Active and inactive are the calls of the source. How the source made its calls: active means growth percent below 10; inactive means the rest.

On to `COc1ccc(/C=C/C(=O)c2ccc([N+](=O)[O-])cc2)cc1`, for which the growth in test [1] was 109%; in [2], 101%; in [3], 94.5%; in test [4], 110%; in test [5] it was 106%; in [6] it was 114%. Besides, the growth was 104% in test [7], 110% in test [8] and 106% in [9].
On to `O=C(O)c1cccc2c1-c1ccc(Cl)cc1C2`, for which the growth was 110% in test [1]; 97.9% in test [2]; 108% in [3]; 124% in [4]; 107% in test [5]; 116% in [6]. Further, the growth in test [7] was 104%; in test [8] it was 107%; in [9], 120%.
On to `Cn1cc(-c2nc(-c3cn(C)c4ncccc34)cs2)c2ccccc21`, for which the growth in test [1] is 58.9%; in test [2], 12.6%; in test [3] it was 48.6%; in test [4], 35.5%; in test [5], 45.4%; in test [6], 20.7%. Further, the figures for the growth in [7], in [8] and in [9] were 27.6%, 60.6% and 8.62% (active), respectively.
As to `Cn1cc(-c2nc(-c3cn(C)c4ncccc34)cs2)c2cc(F)ccc21`, the growth was 57.4% in test [1]; 16% in test [2]; 47.1% in [3]; 30.8% in [4]; 52.2% in [5]; 16.3% in test [6]. Further, the growth in test [7] was 26.6%; in [8] it was 61.7%; in test [9], 17.2%.
For the compound `O=C(/C=C\c1ccc2c(c1)OCO2)/C=C/c1ccc2c(c1)OCO2`, the growth was 90.7% in test [1]; 4.27% (active) in [2]; 98.2% in test [10]; 85% in test [4]; 93.3% in [5]; 89.7% in test [6]. Moreover, the values for the growth in test [7], in [8] and in [9] were 26.2%, 98.2% and 40%, respectively.
As to `O=C1C=Cc2ncccc2C1=O`, the growth in test [1] was 78.9%; in [2] it was 0.688% (active); in test [10] it was 89.9%; in [4] it was 106%; in test [5] it was 97%; in [6], 102%. Also, the growth in test [7] is 86.3%; in test [8], 88.1%; in test [9], 95.5%.
For the compound `Cn1cc(-c2nc(-c3c[nH]c4ncccc34)cs2)c2ccccc21`, the growth in [1] was 99.9%; in test [2], 65.5%; in [3], 42.9%; in test [4], 84.3%; in test [5], 99.3%; in test [6], 98%. Moreover, the growth in [7] is 99.9%; in test [8] it was 95.5%; in test [9] it was 81.1%.
For the compound `Nc1ccc(Br)cn1`, the growth was 112% in [1]; 117% in test [2]; 99.3% in test [3]; 108% in [4]; 110% in test [5]; 114% in test [6]. The growth was 99.1% in test [7], 106% in test [8] and 98.6% in test [9].
For the compound `Oc1ccc(Nc2ccccc2)cc1`, the growth is 94.6% in test [1]; 79.6% in test [2]; 70.7% in [10]; 52.6% in [3]; 88.2% in test [5]; 82% in [6]. Also, the growth in test [7] was 64.5%; in test [8], 110%; in test [9], 104%.
Regarding `COC1=C(Br)C(=O)C(OC)=C(Br)C1=O`, the growth in test [1] is 109%; in [2] it was 31.7%; in [10], 102%; in [4], 119%; in test [5], 111%; in test [6], 111%. Besides, the growth in test [7] is 108%; in test [8] it was 94.4%; in test [9] it was 105%.
As for `O=C(N/N=C\c1c(O)ccc2ccccc12)C1CC1`, the growth was 69.1% in test [1]; 34% in test [2]; 38.5% in test [3]; 50.4% in test [4]; 42.3% in test [5]; 30% in test [6]. For the same compound, the growth in test [7] is 33.2%; in test [8] it was 11.2%; in [9], 39.9%.
Take `Cn1cc(-c2csc(-c3c[nH]c4ccccc34)n2)c2cccnc21`: the growth in test [1] is 16.5%; in test [2], 18.9%; in test [3] it was 48.3%; in test [4], 12.6%; in test [5] it was 45.4%; in test [6], 6.62% (active). Further, the growth in [7] is -1.15% (active); in [8] it was 64.6%; in test [9] it was 23.8%.
As to `CC1c2ccccc2N(S(=O)(=O)c2ccccc2)C1C` (centres undefined), the growth in [1] is 102%; in [2], 34.1%; in test [3], 91.2%; in test [4], 88%; in test [5] it was 102%; in test [6], 94.9%. The growth is 104% in test [7], 93.6% in test [8] and 77.6% in test [9].
Consider `CN(C)c1ccc(C(=O)c2ccc(N(C)C)c(N)c2)cc1N`, for which the growth in test [1] was 6.99% (active); in test [2], 21.4%; in test [10], 34.2%; in test [3], 55.8%; in test [5] it was 43.6%; in test [6], 21.9%. Moreover, the growth was 3.19% (active) in test [7], 77.3% in [8] and 13% in test [9].
As for `Cn1cc(-c2nc(-c3c[nH]c4ncccc34)cs2)c2cc(Cl)ccc21`, the growth in [1] is 54.4%; in test [2], 9.43% (active); in test [3], 55.3%; in [4], 63.4%; in [5], 65.4%; in test [6] it was 24.4%. Also, the growth is 71.7% in test [7], 56% in test [8] and 42.2% in test [9].
`O=C(O)c1cccc2c1C(=O)N(c1ccc3c(c1)Cc1ccccc1-3)C2=O`: the growth was 116% in test [1]; 105% in [2]; 113% in test [3]; 110% in test [4]; 117% in [5]; 121% in test [6]. Besides, the growth was 110% in test [7], 109% in test [8] and 119% in test [9].
